Common to all, as to assay: NCI-60 one-dose screen, 48 h (100 = growth as untreated, 0 = no growth, -100 = all killed)
In test [1] the test system is HCT-15 colon. As to conditions: 10 µM unless noted.
For test [2], the system named is HT29 colon. The settings on record: 10 µM unless noted.
Test [3] deals with SNB-75 CNS. The settings on record: 10 µM unless noted.
For test [4], the system named is U251 CNS. The settings on record: 10 µM unless noted.
The subject of test [5] is PC-3 prostate. As to conditions: 10 µM unless noted.
The subject of test [6] is SK-MEL-5 melanoma. As to conditions: 10 µM unless noted.
Test [7] relates to UACC-62 melanoma.
For test [8], the system named is LOX IMVI melanoma. The settings on record: 10 µM.
Test [9] concerns SK-MEL-28 melanoma. The settings on record: 10 µM unless noted.
Test [10] deals with SK-MEL-2 melanoma. As to conditions: 10 µM unless noted.
Test [11] concerns SN12C renal. The settings on record: 10 µM unless noted.
Test [12] concerns TK-10 renal.
The test system of test [13] is ACHN renal. As to conditions: 10 µM unless noted.
The test system of test [14] is CAKI-1 renal. The settings on record: 10 µM unless noted.
The test system of test [15] is A498 renal. As to conditions: 10 µM unless noted.
The subject of test [16] is CCRF-CEM leukemia. The settings on record: 10 µM unless noted.
The test system of test [17] is MOLT-4 leukemia. The settings on record: 10 µM unless noted.
The subject of test [18] is EKVX NSCLC. As to conditions: 10 µM unless noted.
The test system of test [19] is UO-31 renal. The settings on record: 10 µM unless noted.
In test [20] the test system is SNB-19 CNS. The settings on record: 10 µM unless noted.

SMILES strings stand for the structures. Values joined by “and” are separate entries in the source; they are usually repeats but may differ in a detail not shown here. Equal entries are not always repeated. The panel holds about 83,000 compounds, 20% with a hit somewhere; the sample as a whole holds those more often.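 In brief: 96-well plates, 48 h treatment, single concentration, percent growth endpoint.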 Values without a mark were called inactive. Active and inactive are the calls of the source. The calls were made as follows: active = growth percent below 10; inactive = the rest.

With `CCCCCCCCCCCC[S+](C)CC(=O)[O-]` (stereo not given), the growth is 84.6% in test [1]; 44.7% in test [2]; 29.7% in test [3]; 43.7% in [4]; 25% in test [5]; -62.3% (active) in test [6]. Further, the growth in test [7] (10 µM unless noted) is 31.8%; in [8], 32.9%; in test [9], 62.9%; in test [10], 51.7%; in test [11], 13.7%; in test [12] (10 µM unless noted), 20.6%. For the same molecule, the growth is 61.4% in test [13]; 38.7% in test [14]; 95.4% in test [15]; 11.9% in test [16]; 32.9% in [17].
Turning to `N#C/C(=N\Nc1ccc(Cl)cc1)C(=O)C1CC1`, the growth in test [1] was 53.9%; in test [2] it was 67.6%; in test [3], 56.5%; in test [4], 40.5%; in test [5], 54.3%; in test [6] it was 0.976% (active). The growth in test [7] (10 µM unless noted) is 32.1%; in test [8], 67.2%; in [9] it was 53.9%; in test [10], 11.8%; in test [18], 32.2%; in test [11], 41.4%. Moreover, the growth in test [12] (10 µM unless noted) was 52.9%; in test [13], 69.1%; in test [14] it was 49.1%; in test [15], 43.4%; in test [16], 64.3%; in [17], 79.8%.
For `Cc1cc(C(N)=O)cc(C)c1C(=O)OCCCl`, the growth is 111% in test [1]; 106% in [2]; 100% in test [3]; 96.9% in test [4]; 96.8% in test [5]; 101% in test [6]. Besides, the growth in [7] (10 µM unless noted) was 102%; in test [8], 97.5%; in test [9], 110%; in [10], 119%; in [18], 89.1%; in test [11], 98.3%. The growth in test [19] is 86.2%; in [12] (10 µM unless noted), 106%; in [13], 108%; in test [14], 97.6%; in test [15], 98.8%; in [16] it was 112%. In test [17], the growth was 95.8%.
`CCCCC(C=O)(C=C=C(C)C)CC` (stereo not given): the growth is 98.2% in [1]; 109% in test [2]; 87.3% in test [3]; 102% in test [20]; 92.6% in test [5]; 104% in test [6]. Further, the growth was 95.8% in test [7] (10 µM unless noted); 96.8% in test [8]; 101% in test [9]; 102% in [11]; 93.4% in test [19]; 104% in test [12] (10 µM unless noted). Also, the growth in [13] was 99.3%; in test [14], 98.2%; in test [15], 82%; in test [16] it was 88.5%; in test [17], 97%.
Take `Nc1nc2ncc(CNc3ccc(C(=O)NC(CCC(=O)NC(CCC(=O)NC(CCC(=O)NC(CCC(=O)NC(CCC(=O)O)C(=O)O)C(=O)O)C(=O)O)C(=O)O)C(=O)O)cc3)nc2c(=O)[nH]1` (stereo not given): the growth in test [1] is 103%; in test [2], 107%; in test [3] it was 107%; in [4], 110%; in test [5], 100%; in test [6], 94.7%. The growth in [7] (10 µM unless noted) is 94.5%; in test [8], 100%; in test [9], 110%; in [10], 118%; in [18], 95.9%; in test [11], 101%. Besides, the growth was 110% in test [13]; 89.7% in [14]; 116% in test [15]; 102% in [16]; 107% in test [17].
Regarding `CC(C)=CCCC(C)C1=C(O)C(=O)C(C)=CC1=O` (stereo not given), the growth is 1.72% (active) in test [1]; 83.6% in [2]; 113% in test [3]; 81.3% in [4]; 90.8% in test [5]; 88.7% in [6]. In addition, the growth is 103% in [7] (10 µM); -98.4% (active) and -93.3% (active) in test [7] (100 µM); 59.1% in test [8]; 92.9% in [10]; 122% in test [18]; 106% in test [11]. The growth is -98.3% (active) in [19]; 5.08% (active) in test [12] (10 µM); -99.3% (active) and -84.7% (active) in [12] (100 µM); -39% (active) in test [13]; 88.4% in test [14]; 92.9% in [15]. For the same molecule, the growth was -29.2% (active) in test [16] and -30.1% (active) in test [17].
As for `Nc1cccc2cccc([N+](=O)[O-])c12`, the growth is 105% in test [1]; 106% in test [2]; 81.8% in test [3]; 102% in test [20]; 103% in test [5]; 111% in [6]. In addition, the growth in test [7] (10 µM unless noted) was 98.9%; in test [8], 105%; in test [9], 96.4%; in [18] it was 120%; in [11], 107%; in test [19] it was 74.7%. In addition, the growth in [12] (10 µM unless noted) is 109%; in test [13], 116%; in test [14], 107%; in [15], 104%; in [16], 102%.
Take `CSc1nc(C)c(C(=O)CCN2CCN(c3ccccn3)CC2)s1`: the growth in [1] is 97.3%; in test [2] it was 102%; in [3], 103%; in test [20] it was 96.1%; in test [5] it was 94.3%; in [6] it was 101%. The growth in [7] (10 µM unless noted) was 98.7%; in [9], 106%; in [11], 97.6%; in test [19], 82.9%; in test [13], 101%; in test [14], 100%. In addition, in test [15], the growth is 88.4%.
`CC1(O)CCCCCC1`: the growth in test [1] was 102%; in test [2] it was 110%; in [3], 86.3%; in test [20], 97.6%; in [5], 103%; in test [6] it was 101%. In addition, the growth in [7] (10 µM unless noted) is 100%; in [8] it was 94.2%; in test [9], 106%; in [11], 99.9%; in test [19] it was 82.6%; in test [12] (10 µM unless noted) it was 99.5%. Moreover, the growth in [13] is 103%; in test [14], 101%; in test [15] it was 75.3%; in test [16] it was 92.7%; in test [17], 92.8%.

Source of the values: PubChem BioAssay (NCI).
